# According to PubChem BioAssay AID1347419 (Sanford-Burnham Center for Chemical Genomics, 2020):
# In all, about 99,000 compounds went through this assay and about 820 (0.83%) were called active. Shown is part of a subset that was picked to be rich in actives. Values without a mark were called inactive.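 How the source made its calls: active means Z-score of -3 or lower, scaled per plate to the spread of control and sample wells; inactive means z-score above -3.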
# Molecular target: Protein-tyrosine kinase 2-beta (Homo sapiens) (UniProt Q14289)
# Sequence (Q14289 whole entry, looked up): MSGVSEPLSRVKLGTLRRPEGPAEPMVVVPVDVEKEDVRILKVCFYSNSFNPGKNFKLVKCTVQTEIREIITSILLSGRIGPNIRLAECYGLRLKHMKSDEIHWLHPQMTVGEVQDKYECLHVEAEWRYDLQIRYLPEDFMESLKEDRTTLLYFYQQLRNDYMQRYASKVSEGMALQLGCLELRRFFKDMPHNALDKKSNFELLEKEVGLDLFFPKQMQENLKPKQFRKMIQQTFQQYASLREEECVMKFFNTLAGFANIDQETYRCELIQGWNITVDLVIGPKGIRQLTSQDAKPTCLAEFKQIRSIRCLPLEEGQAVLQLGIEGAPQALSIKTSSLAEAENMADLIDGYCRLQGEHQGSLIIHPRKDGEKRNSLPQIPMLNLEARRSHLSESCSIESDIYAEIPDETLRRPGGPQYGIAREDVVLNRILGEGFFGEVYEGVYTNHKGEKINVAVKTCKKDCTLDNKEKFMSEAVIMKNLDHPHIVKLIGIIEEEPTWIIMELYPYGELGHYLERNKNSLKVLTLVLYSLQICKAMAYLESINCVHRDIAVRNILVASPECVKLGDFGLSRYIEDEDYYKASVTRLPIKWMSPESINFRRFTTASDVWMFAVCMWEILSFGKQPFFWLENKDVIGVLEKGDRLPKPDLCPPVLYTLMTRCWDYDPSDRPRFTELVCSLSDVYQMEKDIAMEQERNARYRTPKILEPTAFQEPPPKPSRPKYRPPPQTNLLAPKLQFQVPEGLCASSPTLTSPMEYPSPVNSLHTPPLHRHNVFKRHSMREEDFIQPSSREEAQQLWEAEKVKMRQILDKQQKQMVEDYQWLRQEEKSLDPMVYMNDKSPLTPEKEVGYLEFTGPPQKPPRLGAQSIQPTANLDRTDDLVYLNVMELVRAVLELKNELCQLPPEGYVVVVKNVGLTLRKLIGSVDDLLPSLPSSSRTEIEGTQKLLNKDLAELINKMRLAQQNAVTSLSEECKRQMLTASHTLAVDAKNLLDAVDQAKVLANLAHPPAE
# Test: antagonists of Pyk2 self-association, primary screen, Q293 cells, FERM NanoBiT luminescence, HTS (AID 1347419);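 further: the deposit names both 25 µM and 10 µM; negative z-score means lost luminescence so less FERM oligomerization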
# Design: dose or concentration left out as unconfirmed
# Settings: hits give low values
row,SMILES,z-score
1,Cc1c(/C=N/N2C(=O)C3C4C=CC(C4)C3C2=O)c2ccccc2n1C (stereo unspecified),0.37
2,COc1ccc2[nH]c3ccc(OC)cc3c2c1,-0.72
3,Cc1ccc(CNC(=O)COc2ccc3c(c2)CCC3)cc1,1.09
4,CCOC(=O)c1c(NC(=O)C2CCN(S(=O)(=O)c3ccc(Cl)cc3)CC2)sc2c1CCCC2,0.49
5,Cc1nc(-c2ccccc2)sc1C(=O)/C=C/c1ccccc1,-0.6
6,CCOC(=O)CNC(=O)CSc1nnnn1-c1cc(C)ccc1C,-0.31
7,CCCC(=O)Nc1ccccc1N1CCN(C(=O)c2ccccc2)CC1,-1.16
8,COc1ccc(-c2nnc(SCc3cccnc3)o2)cc1,-0.08
9,CCOC(=O)N/N=C/c1cn(Cc2ccccc2Cl)c2ccccc12,-1.11
10,Cc1nonc1C(=O)N/N=C/c1ccc(O)cc1,0.67
11,COc1ccc(C2CC(=O)Nc3sc(=N)c4c(N)c(C#N)c(N)nc4c32)cc1OC (stereo unspecified),-1.89
12,O=C(CN(c1ccc2c(c1)OCCO2)S(=O)(=O)c1ccccc1)Nc1ccc2c(c1)OCO2,-3.19 (active)
13,COc1cccc(NC(=O)c2nn(C34CC5CC(CC(C5)C3)C4)cc2[N+](=O)[O-])c1,-0.19
14,Cc1cc(SCC(=O)c2ccccc2)nc(SCC(=O)c2ccccc2)n1,-3.01 (active)
15,Cc1cccc(-n2c(SCC(N)=O)nc3c(c2=O)C2(CCCCC2)Cc2ccccc2-3)c1,1.27
16,CC(=O)Cc1nsc(NC(=O)c2csc3c2CCCC3)n1,-1.89
17,COc1ccc(CCn2nnnc2C(c2ccccc2)N2CCN(C)CC2)cc1OC (stereo unspecified),0.7
18,CC(NC(=O)C(=O)NN=C1CCC(C(C)(C)C)CC1)c1ccccc1 (stereo unspecified),-0.32
19,Cc1ccnc(NC(=O)c2ccoc2C)c1,0.21
20,CC1(C)C/C(=C(/C#N)C(N)=O)CCO1,-3.62 (active)
21,COc1ccc(-c2cc(C(F)(F)F)nc(SCC(=O)Nc3ccc4c(c3)OCO4)n2)cc1OC,-0.25

row,SMILES,z-score
1,CC(C)NC(=O)C(=O)NCCCOC(C)C,0.05
2,CCCn1nc(NS(=O)(=O)c2ccccc2)c2cc3cc(C)ccc3nc21,-0.3
3,CCOc1ccc(C(=O)Nc2cccc(SC)c2)cc1,0.21
4,COc1cccc(C(=O)Nc2cc3c(cc2Br)OCCCO3)c1,0.23
5,CC(C)C(=O)Nc1ccc2c3c(cccc13)CC2,-0.27
6,Cc1ccccc1NC(=O)c1ccccc1NS(=O)(=O)c1cccc2cccnc12,-1.55
7,CC(=C/c1ccccc1)/C=N/NC(=O)c1cc(C)oc1C,-0.05
8,N#Cc1c(/N=C/N2CCCC2)oc(-c2ccccc2)c1-c1ccccc1,-2.56
9,CCCCC(=O)Nc1ccc2c(c1)OCCO2,-0.26
10,COc1ccc(/C=N/N=C/c2c[nH]c(=O)c(C#N)c2Nc2ccccc2)cc1,0.79
11,COc1ccccc1NC(=O)C1=C(C)Nc2nc3ccccc3n2C1c1cccs1 (stereo unspecified),-0.65
12,CCOc1ccc(/C=N/OCC(=O)NCc2cccs2)cc1,0.26
13,Cc1ccc(N(Cc2ccc(C(=O)Nc3ccccc3C(=O)NCc3ccco3)cc2)S(C)(=O)=O)cc1C,-3.96 (active)
14,COc1cc(C(=O)NC(=S)NCc2ccco2)cc(OC)c1OC,0.39
15,Fc1ccc2[nH]c3c(N4CCSCC4)ncnc3c2c1,-3.08 (active)
16,COC(=O)c1sccc1NC(=O)c1cc(OC)c(OC)c(OC)c1,-0.79
17,CC(C)OCCCNc1ncnc2c1[nH]c1ccc(F)cc12,-1.09
18,CCCCN(C)c1ccc([N+](=O)[O-])cc1,-0.3
19,COc1ccc(-c2cc(C(F)(F)F)nc(NCc3cccnc3)n2)cc1,-3.51 (active)
20,COc1ccccc1Oc1ccc(N/C=C2/CCCC2=O)cc1,0.42
21,CC(C)(C)NC(=O)c1cccc(NC(=O)Cc2ccc(Br)cc2)c1,-0.17

row,SMILES,z-score
1,COc1cc(C(=O)Nc2nccs2)cc(OC)c1OC,-2.06
2,Cc1cc2c(c(=O)n1Cc1ccco1)C(c1ccccc1)C(C#N)=C(N)O2 (stereo unspecified),1.13
3,CCc1ccc(C2N3CC4([N+](=O)[O-])CN2CC([N+](=O)[O-])(C3)C4(C)C)cc1 (stereo unspecified),0.28
4,Cc1nc(-c2ccc(NC(=O)c3cccs3)cc2)cs1,-0.41
5,O=C(NC(=S)Nc1ccc(NC(=O)c2cccs2)cc1)c1ccc([N+](=O)[O-])cc1,0.61
6,Cc1nn(-c2ccccc2)c(C)c1/C=C/C(=O)OC(C)C(N)=O (stereo unspecified),0.82
7,CC1(C)Cc2cccc(OCC(=O)N3CCN(c4ccc([N+](=O)[O-])cc4)CC3)c2O1,-1.19
8,Cc1nn(Cc2ccccc2)c2c1C(c1ccccc1)C(C#N)=C(N)O2 (stereo unspecified),-3.32 (active)
9,CCCC(=O)N1c2ccccc2NC2=C(C(=O)CCC2)C1c1ccc(F)cc1 (stereo unspecified),-0.82
10,O=C(Cc1c[nH]c2ccccc12)N/N=C/c1cccc(F)c1,-0.81
11,CC1=C(C(=O)Nc2cc(C)ccn2)C(c2cnn(C)c2)C2=C(CC(c3ccccc3)CC2=O)N1 (stereo unspecified),1.36
12,Cc1cc(C)c(C2C3=C(Nc4c2c(C)nn4-c2ccccn2)c2ccccc2C3=O)c(C)c1 (stereo unspecified),1.27
13,CCCOc1ccc(Cn2ccnc2)cc1[N+](=O)[O-],1.5
14,Cc1ccc(S(=O)(=O)N(CC(=O)N/N=C/c2ccc(F)cc2)c2cccc3cccnc23)cc1,-0.75
15,CCC(C)(C)n1nnnc1C(c1cccs1)N1CCN(c2nc3ccccc3s2)CC1 (stereo unspecified),-3.48 (active)
16,CS(=O)(=O)N(Cc1ccccc1)c1ccc(C(=O)NN=C2CCCCCC2)cc1,-0.45
17,Cn1c(=O)c2cn(-c3cccc4ccccc34)cc2n(C)c1=O,-3.24 (active)
18,CCn1c(SCC(=O)Nc2ccc(C)cc2)nc2nc3c(cc2c1=O)CCCC3,-2.19
19,CCn1c(C(C)NC(=O)c2ccc(C)cc2)n[nH]c1=S (stereo unspecified),0.28
